Here are results for 18 compounds from PubChem BioAssay (NCI).

Test systems include HCT-15 colon; HT29 colon; SNB-75 CNS; SNB-19 CNS; U251 CNS; PC-3 prostate; SK-MEL-5 melanoma; UACC-62 melanoma; LOX IMVI melanoma; SK-MEL-28 melanoma.
What all share (assay): NCI-60 one-dose screen, 48 h (100 = growth as untreated, 0 = no growth, -100 = all killed)
Conditions in all cases: 10 µM unless noted

This is part of a sample that, as a whole, favours compounds with a hit. Of some 83,000 tested, about 20% had one in any assay.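 Single-dose data. Exposure time 48 hours. Values below 10 considered active.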 Values without a mark were called inactive. The source made the active and inactive calls.

As for `CC12CCC3C(C=CC4=C(N)C(=O)CCC43C)C1CCC2=O` (stereo not given), the growth was 73% in the assay with HCT-15 colon; 51.2% in the assay on HT29 colon; 94.2% in the assay with SNB-75 CNS; 103% with SNB-19 CNS; 54.2% with U251 CNS; 46.5% with PC-3 prostate. Further, the growth is 69.7% with SK-MEL-5 melanoma, 81% with UACC-62 melanoma, 60.6% with LOX IMVI melanoma and 103% in the assay with SK-MEL-28 melanoma.
As to `CCCCCSC1C2C(=O)C(Br)=CC13CCNc1c(O)c4c5c(c13)=[N+]2CCC=5C=N4` (stereo not given), the growth is -47.6% (active) in the assay on HCT-15 colon; -31.8% (active) with HT29 colon; -88.8% (active) with SNB-75 CNS; -65.5% (active) with SNB-19 CNS; -73.3% (active) in the assay with U251 CNS; -0.922% (active) in the assay with PC-3 prostate. In addition, the growth in the assay with SK-MEL-5 melanoma was -95.2% (active); with UACC-62 melanoma, -51.2% (active); in the assay with LOX IMVI melanoma, -71% (active); in the assay with SK-MEL-28 melanoma, -18.2% (active).
In the case of `COC(=O)[C@@H](C)C[C@H](Cc1ccccc1)NC(=O)c1nc([C@@H](C[C@H](C(C)C)N(C)C(=O)[C@@H](NC(=O)[C@H]2CCCCN2C)C(C)C)OC(C)=O)sc1C(C)C`, the growth is 5.69% (active) in the assay on HCT-15 colon; 1.52% (active) in the assay on HT29 colon; -0.49% (active) in the assay with SNB-75 CNS; 27.7% with SNB-19 CNS; 6.19% (active) in the assay on U251 CNS; 21.2% in the assay on PC-3 prostate. The growth was -57.3% (active) in the assay on SK-MEL-5 melanoma, 29.4% in the assay on UACC-62 melanoma, 9.2% (active) in the assay on LOX IMVI melanoma and 49.1% in the assay with SK-MEL-28 melanoma.
Consider `Nc1ccc2c(c1)oc1ccccc12`, for which the growth is 112% in the assay on HCT-15 colon; 92.2% in the assay with HT29 colon; 81.1% with SNB-75 CNS; 110% in the assay with SNB-19 CNS; 94.4% with U251 CNS; 82.6% with PC-3 prostate. The growth with SK-MEL-5 melanoma is 104%; with UACC-62 melanoma it was 94.9%; with LOX IMVI melanoma, 109%; in the assay on SK-MEL-28 melanoma, 104%.
Consider `C[C@]12CCc3sc(-c4ccccc4O)nc3C1=CC[C@@H]1[C@@H]2CC[C@]2(C)C(=O)CC[C@@H]12`, for which the growth with HCT-15 colon is 98%; in the assay with HT29 colon it was 104%; in the assay with SNB-75 CNS, 95.5%; in the assay on SNB-19 CNS it was 101%; in the assay with U251 CNS it was 102%; in the assay with PC-3 prostate it was 98.9%. Also, the growth was 110% in the assay on SK-MEL-5 melanoma, 94.3% in the assay on UACC-62 melanoma, 104% with LOX IMVI melanoma and 113% in the assay on SK-MEL-28 melanoma.
For `ClCCN(CCCl)c1ccc(/C=N/Nc2ncnc3nc[nH]c23)cc1`, the growth was 95% with HCT-15 colon; 77.5% in the assay with HT29 colon; 72.7% with SNB-75 CNS; 82% in the assay on SNB-19 CNS; 67.6% in the assay on U251 CNS; 232% in the assay on PC-3 prostate. The growth in the assay with SK-MEL-5 melanoma was 75%; in the assay on UACC-62 melanoma, 74%; with LOX IMVI melanoma, 65.8%; in the assay with SK-MEL-28 melanoma it was 117%.
With `Cc1ccc2c(C(C[N+](=O)[O-])c3cccs3)c(-c3ccccc3)[nH]c2c1` (stereo not given), the growth in the assay on HCT-15 colon is 20%; in the assay with HT29 colon it was 9.87% (active); in the assay on SNB-75 CNS, -37.2% (active); in the assay with SNB-19 CNS, 37.8%; with U251 CNS, 21%; in the assay with PC-3 prostate, 28%. Besides, the growth with SK-MEL-5 melanoma was 36.3%; in the assay on UACC-62 melanoma it was 38.3%; with LOX IMVI melanoma it was 31.7%; in the assay with SK-MEL-28 melanoma it was 49.4%.
As for `CC12CCC=CC1CCC1C2CCC2(C)C(c3ccc(=O)oc3)CCC12O` (stereo not given), the growth was -71.7% (active) in the assay on HCT-15 colon; -66.5% (active) in the assay with HT29 colon; -56.7% (active) with SNB-75 CNS; -99.9% (active) with SNB-19 CNS; -77.2% (active) with U251 CNS; -19.6% (active) in the assay on PC-3 prostate. For the same compound, the growth was -56.6% (active) in the assay on SK-MEL-5 melanoma, -65.4% (active) in the assay with UACC-62 melanoma, -83.8% (active) with LOX IMVI melanoma and -31.1% (active) in the assay on SK-MEL-28 melanoma.
For the compound `O=C1C2C(C(=O)[N]1[Hg][c]1ccccc1)C1(Cl)C(Cl)=C(Cl)C2(Cl)C1(Cl)Cl` (stereo not given), the growth with HCT-15 colon is -89.1% (active); with HT29 colon, -45% (active); in the assay with SNB-75 CNS, -64.1% (active); in the assay with SNB-19 CNS, 25.9%; in the assay with U251 CNS it was -65.9% (active); in the assay on PC-3 prostate, -57.4% (active). Besides, the growth is -16.6% (active) with SK-MEL-5 melanoma, -3.49% (active) in the assay on UACC-62 melanoma, -82.8% (active) in the assay with LOX IMVI melanoma and -88.9% (active) with SK-MEL-28 melanoma.
Regarding `CCN(CC)CCOC(=O)C(OC(C)C)(c1ccccc1)c1ccccc1`, the growth in the assay with HCT-15 colon is 96.4%; in the assay on HT29 colon, 79.7%; in the assay on SNB-75 CNS it was 88.3%; in the assay on SNB-19 CNS it was 96.2%; with U251 CNS, 101%; in the assay with PC-3 prostate, 83.7%. Moreover, the growth in the assay with SK-MEL-5 melanoma was 97.6%; in the assay on UACC-62 melanoma, 103%; in the assay with LOX IMVI melanoma it was 96.7%; with SK-MEL-28 melanoma, 99.6%.
Take `COC(=O)[C@@H](C)C[C@H](Cc1cn(C)c2ccccc12)NC(=O)c1csc([C@@H](C[C@H](C(C)C)N(C)C(=O)[C@@H](NC(=O)[C@H]2CCCCN2C)C(C)C)OC(C)=O)n1`: the growth in the assay with HCT-15 colon is 9.96% (active); in the assay on HT29 colon, 3.4% (active); in the assay with SNB-75 CNS, 59%; with SNB-19 CNS, 35.6%; in the assay with U251 CNS, 15.4%; with PC-3 prostate, 24.3%. Besides, the growth is -38.4% (active) in the assay on SK-MEL-5 melanoma, 47.8% in the assay with UACC-62 melanoma, 19.1% in the assay on LOX IMVI melanoma and 60.6% with SK-MEL-28 melanoma.
For `O=C1OCCC1Br` (stereo not given), the growth with HCT-15 colon is 98.7%; in the assay with HT29 colon it was 97.3%; in the assay with SNB-75 CNS it was 89.9%; with SNB-19 CNS, 104%; with U251 CNS, 92.2%; with PC-3 prostate, 99.5%. The growth was 103% with SK-MEL-5 melanoma, 103% in the assay with UACC-62 melanoma, 97.4% in the assay with LOX IMVI melanoma and 99.5% in the assay on SK-MEL-28 melanoma.
With `c1cc2c(c3c1CCNC3)OCO2`, the growth in the assay with HCT-15 colon is 102%; with HT29 colon, 91.8%; in the assay on SNB-75 CNS, 86.8%; with SNB-19 CNS, 106%; in the assay with U251 CNS, 92.6%; with PC-3 prostate, 102%. The growth in the assay on SK-MEL-5 melanoma was 101%; with UACC-62 melanoma, 100%; with LOX IMVI melanoma, 95.7%; in the assay with SK-MEL-28 melanoma, 109%.
As to `O=[N+]([O-])c1cc([N+](=O)[O-])c(Cl)cc1Cl`, the growth in the assay on HCT-15 colon was -58.4% (active); in the assay with HT29 colon it was -53.3% (active); with SNB-75 CNS, -97.7% (active); in the assay with SNB-19 CNS, 7.75% (active); with U251 CNS it was -71.3% (active); in the assay with PC-3 prostate, -14.7% (active). The growth in the assay on SK-MEL-5 melanoma is 30.1%; in the assay on UACC-62 melanoma, -79% (active); in the assay with LOX IMVI melanoma, -91.1% (active); in the assay on SK-MEL-28 melanoma, -41.2% (active).
On to `CN(C)C(=O)Oc1ccccc1`, for which the growth was 98.1% in the assay with HCT-15 colon; 118% with HT29 colon; 89.1% with SNB-75 CNS; 115% in the assay on SNB-19 CNS; 103% in the assay on U251 CNS; 94.8% in the assay with PC-3 prostate. Moreover, the growth is 113% with SK-MEL-5 melanoma, 109% with UACC-62 melanoma, 92.4% in the assay with LOX IMVI melanoma and 111% in the assay with SK-MEL-28 melanoma.
Take `COC(=O)[C@@H](C)C[C@H](Cc1ccccc1)NC(=O)c1csc([C@@H](C[C@H](C(C)C)N(C)C(=O)[C@@H](NC(=O)CN(C)C)C2CC2)OC(C)=O)n1`: the growth in the assay on HCT-15 colon is 14.6%; in the assay with HT29 colon it was -24.4% (active); in the assay with SNB-75 CNS, 37.4%; in the assay with SNB-19 CNS it was 41%; with U251 CNS, 12.7%; in the assay with PC-3 prostate it was 25.9%. The growth in the assay on SK-MEL-5 melanoma is -47.6% (active); with UACC-62 melanoma it was 63.8%; in the assay on LOX IMVI melanoma it was 8.77% (active); in the assay on SK-MEL-28 melanoma, 61.3%.
Consider `Fc1ccc(C2=CCNCC2)cc1`, for which the growth in the assay on HCT-15 colon is 109%; in the assay with HT29 colon, 109%; in the assay on SNB-75 CNS, 84.1%; with SNB-19 CNS it was 109%; in the assay with U251 CNS it was 96.9%; in the assay on PC-3 prostate, 101%. Also, the growth in the assay on SK-MEL-5 melanoma was 91.9%; in the assay with UACC-62 melanoma, 86.4%; in the assay on LOX IMVI melanoma, 90.1%; in the assay on SK-MEL-28 melanoma it was 107%.
On to `O=[As](O)(O)c1ccccc1[As](=O)(O)O`, for which the growth is 91.1% in the assay on HCT-15 colon; 109% with HT29 colon; 116% in the assay with SNB-75 CNS; 109% in the assay on SNB-19 CNS; 93.6% in the assay with U251 CNS; 93.3% in the assay on PC-3 prostate. Besides, the growth in the assay with SK-MEL-5 melanoma is 107%; in the assay on UACC-62 melanoma it was 98.5%; with LOX IMVI melanoma, 87.6%; with SK-MEL-28 melanoma, 117%.
